Records with an inconclusive call do not appear. Unless noted, calls come from the whole dose curve; as a rule, active = well fitted curve in either direction with a large enough effect (not every such curve was filed as active); inconclusive = small, poorly fitted or top-dose-only effect, or another doubt; inactive = flat fitted curve, though single readings scatter.
How the values were obtained:
[1] = AP1 Signaling Pathway (AID 357); conditions: ME-180 AP-1-bla reporter, EGF-induced, beta-lactamase ratio, 5 h; at 17.2 µM (top of the series) unless noted; note: % is set by controls: 0 for no effect and ±100 for the full control effect
Summary of the method: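 AP-1-bla ME-180 cells with beta-lactamase reporter under AP-1 response element, stimulated with EC50 EGF; compounds titrated, 5 hours at 37 degrees Celsius. CCF4 read at 460/530 nm ratio; positive and negative modulators judged by AC50.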

[2] = NFAT Signaling Pathway (AID 444); conditions: Jurkat NFAT-bla M1, carbachol, beta-lactamase ratio, 5 h; at 17.2 µM (top of the series) unless noted;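 note: carbachol stimulus at about its EC50 of 1 µM final; % is set by controls: 0 for no effect and ±100 for the full control effect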
Summary of the method: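 Jurkat cells with NFAT-driven β-lactamase reporter and co-expressed M1 receptor, stimulated with carbachol (final 1 uM, ~EC50), compound titration, 5 h at 37 °C. CCF4 loaded 1 h at RT; 460/530 nm ratio gave %activity and AC50.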

[3] = Stat Signaling Pathway (AID 446); conditions: ME-180 (cervical carcinoma) SIE beta-lactamase reporter, IL-6 stimulated, 5 h; at 17.2 µM (top of the series) unless noted;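 note: ME-180 cervical cancer cells given 40 pM IL-6 alongside compound; SIE-controlled beta-lactamase reporter measured as 460/530 nm FRET emission ratio; % is set by controls: 0 for no effect and ±100 for the full control effect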
Summary of the method: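 Compound effects on IL-6-induced STAT reporter activity were measured in ME-180 cells. After overnight culture, cells were co-treated with 40 pM IL-6 for 5 hrs before beta-lactamase substrate loading at room temperature.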

[4] = biological target: Glucocorticoid receptor (Homo sapiens) (UniProt P04150); experiment: GR-GFP Redistribution (AID 450;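 active = compounds whose dose series gives a full or clear partial fitted curve of increased nuclear translocation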; note: potency is the fitted concentration of half-maximal effect); conditions: U2OS GR-GFP nuclear translocation, laser cytometry, 2 h; series mostly up to 20.6 µM
Glucocorticoid receptor (Homo sapiens), sequence (P04150 whole entry, looked up): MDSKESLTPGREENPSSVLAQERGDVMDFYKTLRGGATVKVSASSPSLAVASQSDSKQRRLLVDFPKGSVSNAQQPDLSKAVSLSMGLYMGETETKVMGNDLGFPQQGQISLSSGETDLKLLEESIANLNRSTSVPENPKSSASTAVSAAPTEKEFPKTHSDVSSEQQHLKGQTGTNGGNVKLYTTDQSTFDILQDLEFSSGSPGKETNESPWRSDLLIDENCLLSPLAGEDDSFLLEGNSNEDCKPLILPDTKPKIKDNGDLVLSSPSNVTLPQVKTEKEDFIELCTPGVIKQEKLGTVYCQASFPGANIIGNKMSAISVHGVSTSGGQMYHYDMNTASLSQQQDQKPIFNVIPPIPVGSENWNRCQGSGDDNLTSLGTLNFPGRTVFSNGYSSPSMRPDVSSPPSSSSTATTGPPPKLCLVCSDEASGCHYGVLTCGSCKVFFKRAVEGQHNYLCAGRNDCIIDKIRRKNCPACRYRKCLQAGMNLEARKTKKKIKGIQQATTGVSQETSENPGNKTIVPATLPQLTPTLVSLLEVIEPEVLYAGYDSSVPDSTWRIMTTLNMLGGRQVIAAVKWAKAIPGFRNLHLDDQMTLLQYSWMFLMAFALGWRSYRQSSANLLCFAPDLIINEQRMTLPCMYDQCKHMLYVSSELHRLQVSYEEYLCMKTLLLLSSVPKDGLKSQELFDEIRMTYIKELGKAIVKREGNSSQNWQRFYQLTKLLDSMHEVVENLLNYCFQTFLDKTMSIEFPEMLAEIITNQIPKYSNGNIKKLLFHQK

CN1CC(=O)Nc2ccc(F)cc2C1=O
inactive: activity change, negative = inhibition [1] 13.4% | activity change, negative = inhibition [2] -4.14% | activity, negative = inhibition [3] 3.5% | Potency [4] > 20.6 µM

COc1cc(S(=O)(=O)N2CCN(C)CC2)c(OC)cc1Br
inactive: activity change, negative = inhibition [1] 9.1% | activity change, negative = inhibition [2] -13.8% | activity, negative = inhibition [3] 3.25% | Potency [4] > 20.6 µM

Nc1nc(NC(=O)Cc2ccccc2)nn1-c1ccccc1
inactive: activity change, negative = inhibition [1] 5.76% | activity change, negative = inhibition [2] 9.17% | activity, negative = inhibition [3] 4.24% | Potency [4] > 20.6 µM

Cc1nn(CC(=O)NCCN2CCOCC2)c(=O)c2ccccc12
inactive: activity change, negative = inhibition [1] 5.98% | activity change, negative = inhibition [2] 20% | activity, negative = inhibition [3] 8.76% | Potency [4] > 20.6 µM

Cc1cccc(N(CC(O)CN(C)C)S(=O)(=O)c2ccccc2)c1 (stereo not drawn)
inactive: activity change, negative = inhibition [1] -9.68% | activity change, negative = inhibition [2] -3.01% | activity, negative = inhibition [3] 3.62% | Potency [4] > 20.6 µM

Cc1ccc(-n2ncc3c(NCCCOC(C)C)ncnc32)c(C)c1
inactive: activity change, negative = inhibition [1] -18.8% | activity change, negative = inhibition [2] 25.7% | activity, negative = inhibition [3] -8.86% | Potency [4] > 20.6 µM

Cn1c(=O)[nH]c(=O)c2c1nc(N1CCN(c3cccc(Cl)c3)CC1)n2CCCc1ccccc1
inactive: activity change, negative = inhibition [1] 26.9% | activity change, negative = inhibition [2] -11.9% | activity, negative = inhibition [3] 6.95% | Potency [4] > 20.6 µM

CC(C)c1cc(NCCN2CCOCC2)n2c(nc3ccccc32)c1C#N
inactive: activity change, negative = inhibition [1] -4.92% | activity change, negative = inhibition [2] 6.15% | activity, negative = inhibition [3] 9.84% | Potency [4] > 20.6 µM

CCCCCSc1nc(C)c(CC(=O)O)c(=O)[nH]1
inactive: activity change, negative = inhibition [1] -1.76% | activity change, negative = inhibition [2] 15.5% | activity, negative = inhibition [3] 12.4% | Potency [4] > 20.6 µM

Cc1oc2nc(SCCCC(=O)NCCCO)nc(N)c2c1C
inactive: activity change, negative = inhibition [1] -11.8% | activity change, negative = inhibition [2] 15.2% | activity, negative = inhibition [3] 4.84% | Potency [4] > 20.6 µM

COc1ccc(NC2CC(=O)N(C)C2=O)cc1 (stereo not drawn)
inactive: activity change, negative = inhibition [1] 9.53% | activity change, negative = inhibition [2] -9.34% | activity, negative = inhibition [3] 11.9% | Potency [4] > 20.6 µM

CCOC(=O)c1c(CN2CCCCC2)oc2ccc(OC)cc12
inactive: activity change, negative = inhibition [1] 21.2% | activity change, negative = inhibition [2] 14.1% | activity, negative = inhibition [3] 0.706% | Potency [4] > 20.6 µM

Cc1nc2sc(C)c(C)c2c(=O)o1
inactive: activity change, negative = inhibition [1] -1.58% | activity change, negative = inhibition [2] 4.96% | activity, negative = inhibition [3] -1.71% | Potency [4] > 20.6 µM

Cc1cc2c(c(=O)n1Cc1cccnc1)C(c1ccccc1)C(C#N)=C(N)O2 (stereo not drawn)
inactive: activity change, negative = inhibition [1] -14.1% | activity change, negative = inhibition [2] 3.75% | activity, negative = inhibition [3] -17% | Potency [4] > 20.6 µM

Cc1cc2c(c(=O)n1CC1CCCO1)C(c1ccc3c(c1)OCO3)C(C#N)=C(N)O2 (stereo not drawn)
inactive: activity change, negative = inhibition [1] -18.5% | activity change, negative = inhibition [2] -16.1% | activity, negative = inhibition [3] -17.8% | Potency [4] > 20.6 µM

CCOC(=O)c1cc2cc(OC)ccc2[nH]1
inactive: activity change, negative = inhibition [1] -4.55% | activity change, negative = inhibition [2] -5% | activity, negative = inhibition [3] -4.94% | Potency [4] > 20.6 µM

CC(=O)c1cc2c(=O)c3ccccc3oc2nc1C
inactive: activity change, negative = inhibition [1] -1.73% | activity change, negative = inhibition [2] -16.9% | activity, negative = inhibition [3] 7.33% | Potency [4] > 20.6 µM

Reference: PubChem BioAssay (NCATS)
